# ERK EGF inh = qHTS Assay for Inhibitors of the ERK Signaling Pathway using a Homogeneous Screening Assay; Stimulation with EGF | HEK293-V1b, EGF-stimulated phospho-ERK AlphaScreen | Potency, µM (titrated, usually from 11.5 µM), for the others: at the highest dose activity change, negative = inhibition, actives largely listed as inhibitors | hit rate 0.41% among 130,000 | AID 1454, 2008; active means well fitted inhibition curve with a large enough effect;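 further: plate controls were stimulated vehicle wells for no effect and unstimulated vehicle basal for full effect; nearly all actives have a fitted effect of over 55% in size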
#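 Stably V1b-transfected HEK293 cells; 30 min compound, then EGF 25 nM final for 5 min at 37C; 10 min lysis; phospho-ERK by AlphaScreen after 5 hr beads at room temperature.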
# Starred values were filed as active, the others as inactive; [ ] = another dose, or the depositor's remark. Many of the other results were omitted from the sample, so hits are more common in it than they were. Potency means the concentration at half of the fitted maximal effect.
SMILES,ERK EGF inh
Cc1sc2ncnc(N/N=C/c3ccc(O)cc3)c2c1C,-2%
CC1=NN(C(N)=S)C(=O)C1N=Nc1ccccc1 (stereo not given),4%
COc1ccc(C2C(C#N)=C(N)Nc3nc4ccccc4n32)cc1 (stereo not given),-8%
CN(C)S(=O)(=O)NCCNc1ccc(C(F)(F)F)cc1[N+](=O)[O-],-5%
CCOC(=O)C(=O)c1c(C)cc2ccccn12,-6%
N#C/C(=C\c1ccc(-c2ccccc2[N+](=O)[O-])o1)C(N)=O,-4%[57.5 µM]
CC(C)N=C(N)/N=C(\N)Nc1ccc(Cl)cc1,8%[25.7 µM]
CC/C=C\C/C=C\C/C=C\C/C=C\C/C=C\C/C=C\CCC(=O)NCC(=O)O,-1%
CC(=O)OCC(=O)[C@@]12OC(C)(C)O[C@@H]1C[C@H]1[C@H]3C[C@H](F)C4=CC(=O)C=C[C@@]4(C)[C@]3(F)[C@H](O)C[C@@]12C,10%[25.7 µM]
CC(C)Cn1nnnc1S(=O)(=O)CCc1ccccc1,-2%
CN(C)c1ccc(/C=C/c2ccc3c4ccccc4ccc3[n+]2-c2ccccc2)cc1,25µM*
C=C(C)C(=O)/C=C/CCC/C=C/C(=O)OCC,2%
Cc1ccc(NC(=O)c2cccs2)cc1S(=O)(=O)Nc1cccc(Cl)c1,20µM*
CSC(SC)=C(C#N)C(=O)c1ccccc1,25µM*
COc1cccc(CNc2nc(-c3cccnc3)nc3ccccc23)c1,4%
COc1ccc(NC(=O)N2CCCC3(CCN(C(=O)c4cnccn4)CC3)C2)cc1,6%
Cc1[nH]n(-c2ccccc2)c(=O)c1N=Nc1ccccc1C(=O)N1CCOCC1,-5%
C=CC(C1=CC(=O)C(OC)=C(OC)C1=O)c1ccccc1 (stereo not given),35%
CCOc1ccc(-n2cc(-c3ccc(OC)c(OC)c3)[nH]c2=S)cc1,13%
CC[C@H](C)N(C)C(=O)c1cc2ccccc2c(-c2ccccc2Cl)n1,-1%
CCCCC[C@H](O)CC[C@H]1[C@H](O)CC(=O)[C@@H]1CCCCCCC(=O)O,0%
COc1ccc(-n2nc([N+](=O)[O-])c(=NCc3cccnc3)n2O)cc1,-5%
Cc1ccccc1S(=O)(=O)Nc1ncnc2scc(-c3ccccc3)c12,9%
O=C(Nc1cccc(F)c1)N1CCCC2(CCN(C(=O)c3cc(C(F)(F)F)cc(C(F)(F)F)c3)CC2)C1,5%
CC(=O)Oc1cc(C(F)(F)F)ccc1C(=O)O,20%[25.7 µM]
SMILES,ERK EGF inh
O=c1cc(-c2ccc(O)cc2)oc2cc(O)ccc12,-6%
CCCn1c(-c2ccc(F)cc2)nc2c(NCCN3CCCC3)nc(C)nc21,-3%
CO[C@@H]1c2cc(F)ccc2/C(=C\CCOC(=O)C/C=C/c2ccccc2)[C@H]1C,-17%
CC1CC1C(=O)OCC(=O)Nc1ccc(N=Nc2ccccc2)cc1 (stereo not given),20µM*
O=C1/C(=N\S(=O)(=O)c2cccs2)C([n+]2ccccc2)=C([O-])c2ccccc21,8%[57.5 µM]
CC(C)CC1(C(=O)O)C=CCN1C(=O)c1ccccc1 (stereo not given),18%
Cc1cccc(N2CCN(C(=S)c3ccccc3)CC2)c1,2%[57.5 µM]
CC(C)C(=O)N(Cc1ccc(F)cc1)Cc1nc2ccccc2c(=O)[nH]1,7%
CCN(CC)c1ccc(/C=N/N2CCN(Cc3ccccc3Cl)CC2)c(O)c1,16µM*
COCCOc1ccc(C(F)(F)F)cc1NC(=O)c1ccc(F)cc1,-2%
CC(=O)Nc1ccc(Nc2nc(C)c([N+](=O)[O-])c(Nc3ccccc3)n2)cc1,32µM*
COC(=O)c1ccccc1NC(=O)COC(=O)C1CCCCC1,-3%[57.5 µM]
COc1cccc(CC(=O)Nc2nc3c(s2)C(=O)CC(C)(C)C3)c1,-49%
CCOc1ccc2[nH]c3c(N4CCc5ccccc5C4)ncnc3c2c1,32µM*
Cc1nnsc1-c1nnc(SCC(=O)c2ccc(F)cc2)n1C1CC1,-10%[57.5 µM]
COC(=O)[C@H](CC(C)C)NC(=O)N1CCC(C)CC1,12%[57.5 µM]
COc1ccc(C2c3ccc4ccccc4c3Oc3ncn(CCCO)c(=N)c32)cc1 (stereo not given),40µM*
Cc1ccc(S(=O)(=O)NCC(c2ccccc2)N2CCCCC2)cc1 (stereo not given),-7%[57.5 µM]
CC(C)=C1C(=O)C(c2ccccc2)=C2CN3C(=O)N(CCc4ccccc4)C(=O)[C@]3(Cc3ccccc3)[C@H]21,4%
COC(=O)[C@@]1(Cc2ccccc2)[C@H]2c3cc(C(=O)N4CCCC4)n(Cc4cc(F)cc5c4OCOC5)c3C[C@H]2CN1C(=O)c1ccccc1,-5%
COc1cc2ncnc(Nc3cccc(Br)c3)c2cc1OC,0.1µM*
c1cncc(CNc2ncncc2-c2ccc3c(c2)OCO3)c1,19%
COc1ccc(C(=O)N2CCN(Cc3nc(CC4CC4)no3)CC2)cc1,7%
O=C(COc1ccccc1[N+](=O)[O-])Nc1ccc(CN2CCOCC2)cc1,3%
CC(=O)Nc1ccc(N2C(=O)CSC2c2cccc([N+](=O)[O-])c2)cc1 (stereo not given),13%
SMILES,ERK EGF inh
Clc1ccc2scc(CN3CCCCC3)c2c1,1%
CCCOc1ccc(CN2CCOCC2)cc1OC,4%[57.5 µM]
Clc1ccccc1CNc1ncnc2nc[nH]c12,0%
CCC(Oc1ccc2c(=O)c(-c3ccccc3OC)coc2c1)C(=O)OCc1ccccc1 (stereo not given),7%
Cn1cccc1/C=N/N1CCN(Cc2cccc3ccccc23)CC1,18µM*
CCOc1ccc(C(=O)NCC(=O)Nc2ccc(N3CCOCC3)cc2)cc1OCC,14%
O=C(CSc1cccc[n+]1[O-])Nc1ccc(C(F)(F)F)cc1[N+](=O)[O-],3%
COc1ccc(C2c3cc(OC)c(OC)cc3Cc3c4cc(OC)c(OC)cc4cc[n+]32)cc1OC (stereo not given),-11%
O=C1CC(c2ccc(Br)cc2)NC(c2ccc(Br)cc2)C1c1ccccc1 (stereo not given),3%
CC(C)OC(=O)[C@@H]1CC[C@H](C)[C@@H](CCC[C@@H]2CC=C[C@H](CC#N)O2)O1,-13%
O=C(NN1CCN(Cc2ccccc2Cl)CC1)c1ccc(Cl)cc1,7%
COc1cc(COCC(O)CN2CCN(CCN3C(=O)c4cccc5cccc(c45)C3=O)CC2)cc(OC)c1OC (stereo not given),5%
O=C(Nc1cccnc1)c1cccc(S(=O)(=O)N2CCc3ccccc32)c1,1%
COc1cccc(/C=N/Nc2ncnc3c2ncn3Cc2ccccc2)c1O,13µM*
CC(=O)Nc1ccc(/C=N/Nc2nc3ccccc3s2)cc1,-5%[57.5 µM]
CS/C(=N\S(=O)(=O)c1cccs1)Nc1ccc(F)cc1,-3%
Cc1ccc(NC(=O)CN2C(=O)NC(Cc3ccccc3)C2=O)c(Br)c1 (stereo not given),0%
CCCNC(=O)c1noc2c1CCc1ccccc1-2,9%
O=C1CCC/C1=C\c1ccccc1,-8%
O=C(c1cnccn1)N1CCC2(CC1)CCN(c1ccccc1)CC2,6%

# Screening data: PubChem, National Center for Advancing Translational Sciences (NCATS)
